Results filed as inconclusive are left out. Unmarked numbers belong to inactive results. Calls of active or inactive are those of the source. Unless noted, the call rests on the fitted dose curve; in most records, active means well fitted curve in the direction sought with a large enough effect; inconclusive means small, poorly fitted or top-dose-only effect, or another doubt; inactive means no such curve, though single readings can be large; an effect the other way counts as inactive or inconclusive.

Assay [1] concerns the target Cytochrome P450 2D6 (Homo sapiens) (UniProt P10635). The assay is described as follows: qHTS Assay for Inhibitors and Substrates of Cytochrome P450 2D6 (AID 891). Further: potency means the concentration at half of the fitted maximal effect; nearly all actives have a fitted effect of over 60% in size. In outline:
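Human CYP2D6 (5 nM) with 30 uM Luciferin-ME EGE (at Km) in 100 mM KPO4, compound preincubated 10 min, then NADPH regeneration system for 60 min at room temperature. Luciferin read by luminescence; normalized to 1.43 uM quinidine.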
A general note: qHTS replaces the single test concentration by a dilution series.

Assay [2] deals with Cytochrome P450 2C19 (Homo sapiens) (UniProt P33261). The assay can be described thus: qHTS Assay for Inhibitors and Substrates of Cytochrome P450 2C19 (AID 899). Further: potency means the concentration at half of the fitted maximal effect; nearly all actives have a fitted effect of over 60% in size. In a few lines:
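5 nM human CYP2C19 with 10uM Luciferin-H EGE (at KM) in 50mM KPO4, compound preincubated 10 min at 37C, then NADPH regeneration for 60 min at 37C. Luciferin read by luminescence after detection reagent; normalized to 57uM ketoconazole as full inhibition.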

For assay [3], the system named is ATS95. The assay can be described thus: qHTS profiling for inhibitors of Plasmodium falciparum proliferation (AID 504749). Further: potency means the concentration at half of the fitted maximal effect; nearly all actives have a fitted effect of over 60% in size. Particulars: P. falciparum in erythrocytes, SYBR Green DNA, 72 h; series mostly up to 28.7 µM. In a few lines:
(§1)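 P. falciparum-infected erythrocytes (0.3% parasitemia, 2.5% hematocrit) incubated with compound 72 h at 37 C, 5% CO2. Parasite DNA detected by SYBR Green after lysis, overnight at room temperature; normalised to 0.29 uM artemisinin and DMSO.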

Assay [4] relates to CP215. The assay is described as above. The conditions noted are these: P. falciparum in erythrocytes, SYBR Green DNA, 72 h; series mostly up to 28.7 µM. In a few lines: as §1
The nature of assay [5]: qHTS Assay for Identification of Small Molecule Agonists for Hypoxia Response Element Signaling Pathway (AID 914; active means well fitted activation curve with a large enough effect in the signal ratio, with a control signal flat, not every such curve was filed as active; the % refers to the signal ratio; further: % of control where 0% means no effect). The conditions noted are these: ME-180 (cervical carcinoma) HRE-bla reporter, beta-lactamase ratio, CoCl2, 17 h; activation: stronger effect = higher value. In a few lines: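 In Opti-MEM containing 0.5% dialyzed FBS and 10 mM HEPES, ME-180 HRE-bla cells received a compound titration and EC50 CoCl2. They were incubated 17 hours, then CCF4-loaded 2.5 hours at room temperature before ratio reading.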

Sequence of Cytochrome P450 2D6 (Homo sapiens) (P10635 whole entry, looked up): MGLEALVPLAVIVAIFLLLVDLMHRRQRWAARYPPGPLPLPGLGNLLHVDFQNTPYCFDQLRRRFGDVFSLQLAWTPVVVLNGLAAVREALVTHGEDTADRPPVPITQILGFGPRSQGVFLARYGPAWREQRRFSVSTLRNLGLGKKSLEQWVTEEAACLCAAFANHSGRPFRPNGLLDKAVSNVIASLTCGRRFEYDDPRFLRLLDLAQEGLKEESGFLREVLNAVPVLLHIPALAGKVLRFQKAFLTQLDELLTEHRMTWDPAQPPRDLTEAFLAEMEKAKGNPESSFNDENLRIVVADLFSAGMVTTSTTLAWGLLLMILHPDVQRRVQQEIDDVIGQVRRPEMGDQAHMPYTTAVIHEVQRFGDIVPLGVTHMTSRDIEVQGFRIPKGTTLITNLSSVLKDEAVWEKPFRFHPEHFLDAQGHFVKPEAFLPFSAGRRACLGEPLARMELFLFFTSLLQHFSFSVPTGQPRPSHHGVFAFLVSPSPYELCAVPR
Sequence of Cytochrome P450 2C19 (Homo sapiens) (P33261 whole entry, looked up): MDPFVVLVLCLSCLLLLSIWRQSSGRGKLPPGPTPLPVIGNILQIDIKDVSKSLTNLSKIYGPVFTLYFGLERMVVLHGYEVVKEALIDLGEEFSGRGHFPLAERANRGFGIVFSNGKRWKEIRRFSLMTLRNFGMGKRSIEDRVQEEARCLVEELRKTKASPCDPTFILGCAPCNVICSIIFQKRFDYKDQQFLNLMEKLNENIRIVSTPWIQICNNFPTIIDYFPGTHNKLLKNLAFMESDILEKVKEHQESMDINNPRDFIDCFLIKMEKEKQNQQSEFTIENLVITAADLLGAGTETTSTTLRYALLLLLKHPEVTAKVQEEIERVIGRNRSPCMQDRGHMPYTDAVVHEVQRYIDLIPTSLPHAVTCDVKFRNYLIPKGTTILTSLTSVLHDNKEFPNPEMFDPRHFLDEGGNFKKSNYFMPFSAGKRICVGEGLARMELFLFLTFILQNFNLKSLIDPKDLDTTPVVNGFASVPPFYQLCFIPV

On to `COc1ccc2c(c1OC)CN1CCc3cc4c(cc3[C@H]1C2)OCO4`, for which the Potency in assay [1] is 0.0631 µM (active); in assay [2], 1.26 µM (active); in assay [3], 2.51 µM (active); in assay [4], 2.03 µM (active).
As to `CC(C)CN1CC[C@@]2(CCCN(C(=O)Oc3ccccc3)C2)C1`, the activation in assay [5] is -4.64%.

Source of the values: PubChem BioAssay (NCATS).
